Among the data in PubChem BioAssay (Tox21) are Potency and activity change, negative = cytotoxicity values, retold here.

Results filed as inconclusive are left out. A call without a number means that no potency is given here. Activity calls are given as the source filed them. Calls come from the whole dose curve; as a rule, active = well fitted cell-killing curve with a large enough effect in the repeat runs; inconclusive = weak or mixed curves, or effect the other way; inactive = flat fitted curve, though single readings scatter.
Potency is the fitted concentration of half-maximal effect.

A short description of this test: cAMP Responsive Elements (CRE) small molecule agonists, cell-based qHTS assay: qHTS cell viability counter screen (AID 2060914). Note: nearly all actives have a fitted effect of over 50% in size. As to conditions: CRE-bla HEK293T viability, CellTiter-Glo luminescence, 5 h; series mostly up to 92.4 µM. The method in brief:
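In the same wells as the reporter read, viability of CRE-bla HEK 293T cells was quantified by CellTiter-Glo luminescence after a 3 h compound exposure.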
A general note: In qHTS, concentration-response curves come from the screen itself.
In the case of `OCC(Br)CBr` (stereo not given), the Potency result was “inactive”.

As for `CCOP(=S)(OCC)Oc1cc(Cl)c(Br)cc1Cl`, the Potency result is “inactive”. For the compound `Cl/C=C/CCl`, the Potency result was “inactive”. On the same count and under the same terms, for `CCc1cc(OC)c(C[C@H](C)N)cc1OC` the value was “inactive”; for `[Cd+2].[Cl-].[Cl-]`, “inactive”. Still for that read-out and setting: under `CC(NC(C)(C)C)C(=O)c1cccc(Cl)c1` (stereo not given) stands “inactive”; under `O=c1ccc(=O)[nH][nH]1`, “inactive”; under `N#CSCSC#N`, “inactive”.

Take `CS(=O)(=O)c1cc(C(F)(F)F)ccc1C(=O)c1cnoc1C1CC1`: the Potency result is “inactive”. On the same count and under the same terms, for `Cc1cnc[nH]1` the value was “inactive”. In the case of `C[C@]12Cc3nonc3C[C@@H]1CC[C@@H]1[C@@H]2CC[C@@]2(C)[C@H]1CC[C@]2(C)O`, the Potency is 29.8 µM (active). `O=C=Nc1ccc(Cl)cc1`: the Potency result is “inactive”. Same read-out and setting: for `O=[N+]([O-])c1cccc2c([N+](=O)[O-])cccc12` the value was 61.4 µM (active); for `CC(C)CCCCCOC(=O)c1ccccc1C(=O)OCCCCCC(C)C`, “inactive”. The same measure, in the same setting: under `CCC(C)Cl` (stereo not given) stands “inactive”; under `CC(=O)CCc1ccc2c(c1)OCO2`, “inactive”. Still for that read-out and setting: under `O=c1c(C2CC(c3ccc(-c4ccc(Br)cc4)cc3)Cc3ccccc32)c(O)sc2ccccc12` (stereo not given) stands “inactive”; under `N#Cc1cc(Br)c(O)c(Br)c1`, “inactive”.

As for `O=[N+]([O-])c1ccc(F)c([N+](=O)[O-])c1`, the Potency entry is “inactive”. The same measure, in the same setting: under `CC(C)N1C(=O)N(c2ccccc2)CSC1=NC(C)(C)C` stands “inactive”.

Take `N[C@@H]1C[C@H]1c1ccccc1`: the Potency entry is “inactive”. On the same count and under the same terms, for `O=[N+]([O-])c1ccccc1` the value was “inactive”. `COc1cccc2c1cc([N+](=O)[O-])c1c(C(=O)O)cc3c(c12)OCO3`: the Potency entry is “inactive”.

Take `CCCCCCCCCCCC[N+](C)(C)CCOc1ccccc1`: the Potency was 61.1 µM (active). On the same count and under the same terms, for `c1ccc(N2CCNCC2)cc1` the value was “inactive”; for `C=CC(=O)OCCCCCC(C)C`, “inactive”.

Consider `Oc1c(I)cc(I)cc1I`, for which the Potency result was “inactive”.

`Cc1ccc2c(c1)C1CN(C)CCC1N2` (stereo not given): the activity change, negative = cytotoxicity is -0.524% [at 18.9 µM] (inactive). Consider `CC(C)(c1ccc(O)c(-c2ccccc2)c1)c1ccc(O)c(-c2ccccc2)c1`, for which the Potency was 61.1 µM (active).

Take `Oc1c(Br)c(Br)c(Br)c(Br)c1Br`: the Potency result is “inactive”. The same measure, in the same setting: under `C[N+](C)(C)CC1CO1` (stereo not given) stands “inactive”; under `CO/N=C(\C(=O)OC)c1ccccc1CO/N=C(\C)c1cccc(C(F)(F)F)c1`, “inactive”. Still for that read-out and setting: under `Cc1ccccc1CO[C@@H]1C[C@@]2(C(C)C)CC[C@]1(C)O2` stands “inactive”; under `CC(=O)[O-].[Tl+]`, “inactive”.

For `C#C[C@]1(O)CC[C@H]2[C@@H]3CCC4=CC(=O)CC[C@]4(C)[C@H]3CC[C@@]21C`, the Potency result is “inactive”. Take `N#CC(CCc1ccc(Cl)cc1)(Cn1cncn1)c1ccccc1` (stereo not given): the Potency entry is “inactive”. Still for that read-out and setting: under `OCCCl` stands “inactive”; under `N#Cc1cc(I)c(O)c(I)c1`, “inactive”; under `CCCCCCCCCCn1cc[n+](C)c1`, “inactive”. As to `CCN(Cc1ccc(Cl)nc1)/C(=C/[N+](=O)[O-])NC`, the Potency result is “inactive”.
